# Reference: PubChem BioAssay (NCATS)
# Records with an inconclusive call do not appear. Entries that show only a call come without a potency. Values without a mark were called inactive. Activity calls are given as the source filed them. Calls follow the shape of the dose curve; as a rule, active = well fitted cell-killing curve with a large enough effect; inconclusive = small, poorly fitted or top-dose-only effect, or effect the other way; inactive = flat fitted curve, though single readings scatter.
# Assays:
# Assay in all cases: Primary qHTS to identify gynecologic anti-cancer compounds using libraries of approved drugs and bioactive compounds (AID 1345084); also: nearly all actives have a fitted effect of over 55% in size
# Conditions in all cases: Gynecologic cancer cell panel viability, ATPlite luminescence, 48 h; series mostly up to 57.5 µM
# [1] = test system: SKOV3
# In short: (§1)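 In this quantitative HTS, cell killing is estimated from loss of ATP-dependent luciferase light. Cells see five compound concentrations over a 48 h exposure.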
# [2] = test system: Tov-21-G
# In short: as §1
# [3] = test system: Tov112D
# In short: as §1
# Potency is read from the fitted curve at half-maximal effect.
smiles,measurement,setting,value
O=C(NCCCN1CCC2(CC1)OCc1ccccc12)[C@H]1CCCN1Cc1ccccc1,Potency,[1],inactive
same,Potency,[2],inactive
same,Potency,[3],inactive
Nc1ncnc2c1c(-c1ccc(Cl)cc1)nn2-c1cccc(-c2cnnn2Cc2cccc(-c3ccccc3)c2)c1,Potency,[1],inactive
same,Potency,[2],inactive
same,Potency,[3],inactive
C=CC(C)(O)CC/C=C(/C)COC(=O)C(C)C1CCC(C)(C=C)O1 (stereo not given),Potency,[1],inactive
same,Potency,[2],inactive
O=C(NCC1(N2CCN(c3ccccc3)CC2)CCOCC1)c1cccnc1Sc1ccccc1,Potency,[1],inactive
same,Potency,[2],inactive
O=C1C(Cc2ccc(O)cc2)N2C(=O)CCN(C(=O)NCc3ccccc3)C2CN1Cc1cccc2ccccc12 (stereo not given),Potency,[1],20 µM (active)
same,Potency,[2],7.94 µM (active)
CC[C@@H]1C[C@]1(NC(=O)[C@@H]1C[C@@H]2CN1C(=O)[C@H](C(C)(C)C)NC(=O)OCC(C)(C)CCCCc1cccc3c1CN(C3)C(=O)O2)C(=O)NS(=O)(=O)C1CC1,Potency,[1],inactive
same,Potency,[2],inactive
same,Potency,[3],inactive
Cn1ncnc1[C@H]1c2n[nH]c(=O)c3cc(F)cc(c23)N[C@@H]1c1ccc(F)cc1,Potency,[1],inactive
same,Potency,[2],inactive
COc1cc(CCC2=NN=C(NC(=O)c3ccc(N4C[C@@H](C)N[C@@H](C)C4)cc3)C2)cc(OC)c1,Potency,[1],12.6 µM (active)
same,Potency,[2],22.4 µM (active)
CC(C)S(=O)(=O)NC[C@H](C)c1ccc(-c2ccc(CCNS(C)(=O)=O)cc2)cc1,Potency,[1],17.8 µM (active)
same,Potency,[2],inactive
CCOC(=O)c1cnc2ccc(-c3cncc(NS(=O)(=O)c4ccccc4)c3)cn12,Potency,[1],31.6 µM (active)
same,Potency,[2],4.47 µM (active)
same,Potency,[3],1.41 µM (active)
C=CC(C)(O)CC/C=C(\C)C(=O)OC1C(O)C(CO)OC(OC(=O)C23CCC(C)(C)CC2C2=CCC4C5(C)CCC(OC6OC(COC7OCC(OC(C)=O)C(O)C7OC7OC(COC(C)=O)C(O)C(O)C7OC(C)=O)C(O)C(O)C6OC6OCC(O)C(O)C6O)C(C)(C)C5CCC4(C)C2(C)C(O)C3O)C1OC1OCC(OC2OCC(O)C(OC3OCC(O)C(O)C3O)C2O)C(O)C1O (stereo not given),"activity change, negative = cytotoxicity",[1],0.6% [at 6.55 µM]
same,"activity change, negative = cytotoxicity",[2],-26.1% [at 6.55 µM]
C=C1C(=O)OC2C=C(C)CC/C=C(\CO)CC(O)C12 (stereo not given),Potency,[1],inactive
same,Potency,[2],inactive
same,Potency,[3],inactive
CCOc1cc(C(C)(C)C)ccc1C1=NC(C)(c2ccc(Cl)cc2)C(C)(c2ccc(Cl)cc2)N1C(=O)N1CCN(CCCS(C)(=O)=O)CC1 (stereo not given),Potency,[1],inactive
same,Potency,[2],15.8 µM (active)
CN1CCC(NC(=O)c2cc(-c3c(O)cc(O)cc3Oc3ccc([N+](=O)[O-])cc3)on2)CC1,Potency,[1],1.58 µM (active)
same,Potency,[2],0.562 µM (active)
COc1ccc(C2(CNC(=O)c3ccc(NC(=O)c4ccco4)cc3)CCOCC2)cc1,Potency,[1],inactive
same,Potency,[2],inactive
C=C1C(=O)O[C@@H]2C(OC(=O)/C(C)=C\C)/C(C)=C\C(=O)/C=C(\C)C[C@H](O)[C@@H]12 (stereo not given in full),Potency,[1],inactive
same,Potency,[2],10 µM (active)
O=C(c1cc(Cc2n[nH]c(=O)c3ccccc23)ccc1F)N1CCCNCC1,Potency,[1],inactive
same,Potency,[2],inactive
same,Potency,[3],inactive
CCCC1(CCC)CCC2(CCN(CCCN(CC)CC)C2)CC1,Potency,[1],7.94 µM (active)
same,Potency,[2],6.31 µM (active)
C=C(C)C(=O)O[C@H]1[C@H]2C(=C)C(=O)O[C@@H]2/C=C(\CO)CC/C=C(/C=O)[C@@H]1O,Potency,[1],inactive
same,Potency,[2],inactive
same,Potency,[3],inactive
Nc1nc(Nc2ccc3c(c2)CCC(N2CCCC2)CC3)nn1-c1cc2c(nn1)-c1ccccc1CCC2 (stereo not given),Potency,[1],7.08 µM (active)
same,Potency,[2],22.4 µM (active)
COc1ccc(S(=O)(=O)Nc2c(C)cc(C)cc2C)cc1,Potency,[1],inactive
same,Potency,[2],inactive
COC(=O)CC(O)CC(O)/C=C/c1c(C)ccc2c1C(OC(C)=O)CC(C)C2 (stereo not given),Potency,[1],inactive
same,Potency,[2],inactive
Cc1ccccc1CN1CCn2c1nc1c(c2=O)CN(Cc2ccccc2)CC1,Potency,[1],inactive
same,Potency,[2],inactive
same,Potency,[3],inactive
C[C@@]12C(=O)N(c3ccc(C(=O)Nc4cccc5cccnc45)cc3)C(=O)[C@@H]1[C@@H]1C=C[C@H]2C1,Potency,[1],inactive
same,Potency,[2],inactive
Cn1ncc(Cl)c1-c1cc(C(=O)N[C@H](CN)Cc2cccc(F)c2)sc1Cl,Potency,[1],14.1 µM (active)
same,Potency,[2],1.58 µM (active)
COc1nc2ccc(Br)cc2cc1[C@@H](c1ccccc1)[C@@](O)(CCN(C)C)c1cccc2ccccc12,Potency,[1],inactive
same,Potency,[2],inactive
same,Potency,[3],inactive
Cn1ncc(Cl)c1-c1cc(C(=O)N[C@H](CN)Cc2ccc(F)c(F)c2)oc1Cl,Potency,[1],4.47 µM (active)
same,Potency,[2],0.708 µM (active)
COc1cccc(-c2cn(-c3ccc(CCN4CCC(O)CC4)cc3)c3ncnc(N)c23)c1,Potency,[1],8.91 µM (active)
same,Potency,[2],17.8 µM (active)
